Where “and” joins values, the source holds several entries; their conditions need not be identical. Equal values may be shown once. Inconclusive results are not listed. Calls of active or inactive are those of the source. How the source made its calls: active means hit-call score of the fitted dose curve at least 0.9, where 1 is the maximum; inconclusive means response in the unintended direction; inactive means score below 0.9.

The nature of assay [1]: TOX21_p53_BLA_p3_viability: Viability Assessment in the Tox21 HCT-116 p53 Agonism Beta-lactamase Assay, Phase 3 (AID 2283593).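 Further: cells exposed to compound for 16 h before reading.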 An outline of the steps:
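Cellular ATP was quantified by CellTiter-Glo luminescence, read after 30 min at room temperature. Beforehand, HCT116 cells (4000/well) received compound 5 h post-seeding, 217-fold diluted from DMSO, then incubated 16 h at 37C.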

For assay [2], the target named is Cellular tumor antigen p53 (Homo sapiens) (UniProt P04637). Briefly: TOX21_p53_BLA_p3_ratio: Tox21 HCT-116 p53 Agonism Beta-lactamase Assay, Ratio, Phase 3 (AID 2283596). The gist of the method:
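Cells were seeded at 4000/well, rested 5 h at 37C, then dosed with DMSO compound solutions (217-fold dilution) for 16 h. CCF4-AM substrate was loaded for 2 h at room temperature, and the 460/530 nm emission ratio was fitted for gain of signal versus DMSO.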

The nature of assay [3]: TOX21_p53_BLA_p4_viability: Viability Assessment in the Tox21 HCT-116 p53 Agonism Beta-lactamase Assay, Phase 4 (AID 2283597).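 Further: hits lower the luminescence signal meaning cytotoxicity.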 The gist of the method:
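Cytotoxicity was inferred from loss of CellTiter-Glo luminescence. HCT116 cells had been dosed with compounds after 5 h plating, incubated 16 h at 37C and 5% CO2, and exposed to the CCF4-AM substrate for 2 h.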

The target of assay [4] is Cellular tumor antigen p53 (Homo sapiens) (UniProt P04637). As to the kind of experiment: TOX21_p53_BLA_p5_ratio: Tox21 HCT-116 p53 Agonism Beta-lactamase Assay, Ratio, Phase 5 (AID 2283599). An outline of the steps: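 Beta-lactamase reporter ratio (blue 460 nm over green 530 nm, 405 nm excitation) after 2 h CCF4-AM loading, in HCT-116 cells exposed 16 h at 37 C to compounds pinned at 217-fold dilution. Increases relative to DMSO baseline scored.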
Sequence of Cellular tumor antigen p53 (Homo sapiens) (P04637 whole entry, looked up): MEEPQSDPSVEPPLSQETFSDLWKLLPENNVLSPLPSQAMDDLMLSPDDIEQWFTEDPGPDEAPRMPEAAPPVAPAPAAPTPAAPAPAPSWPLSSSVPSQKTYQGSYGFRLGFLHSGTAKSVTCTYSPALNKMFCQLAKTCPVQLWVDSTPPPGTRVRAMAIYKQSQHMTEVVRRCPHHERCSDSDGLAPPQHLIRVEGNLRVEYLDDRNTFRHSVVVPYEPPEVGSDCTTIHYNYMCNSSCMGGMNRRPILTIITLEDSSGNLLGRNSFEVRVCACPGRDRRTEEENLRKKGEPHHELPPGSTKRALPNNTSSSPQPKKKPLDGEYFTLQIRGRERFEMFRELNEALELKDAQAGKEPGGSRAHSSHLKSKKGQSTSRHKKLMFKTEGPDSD

The target is the same in assay [5]. As to the kind of experiment: TOX21_p53_BLA_p4_ratio: Tox21 HCT-116 p53 Agonism Beta-lactamase Assay, Ratio, Phase 4 (AID 2283601). The gist of the method: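 Signal is the blue/green (460nm/530nm) ratio of cleaved versus uncleaved CCF4-AM substrate, read after 2 h substrate loading. Cells were HCT116 carrying the p53-responsive beta-lactamase reporter, dosed 16 h at 37C, 5% CO2; CellTiter-Glo measured in parallel.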

The nature of assay [6]: Tanguay_ZF_120hpf_MORT_legacy: (Legacy) Oregon State University Tanguay Lab 120 Hour Post-fertilization zebrafish Assay for Mortality (AID 2283633).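 On AC50: fitted as increase in binary mortality versus DMSO negative control.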 An outline of the steps:
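Dechorionated Tropical 5D wild-type zebrafish embryos, one per well from 6 hpf, were statically exposed at 28C in the dark until 120 hpf (0.64% DMSO final). Mortality was scored as present/absent by brightfield microscopy, fitted positively versus DMSO.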

The nature of assay [7]: Tanguay_ZF_120hpf_YSE_legacy: (Legacy) Oregon State University Tanguay Lab 120 Hour Post-fertilization zebrafish Assay for Yolk Sac Edema (AID 2283634).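 On AC50: actives raise the incidence of yolk sac edema above the DMSO baseline.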 An outline of the steps:
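Tropical 5D wild-type embryos, dechorionated with pronase at 4 hpf, were exposed singly from 6 hpf to 120 hpf under static, sealed, dark conditions at 28C with 0.64% DMSO final. Yolk sac edema was scored present/absent by brightfield microscopy.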

Assay [8] in a line: Tanguay_ZF_120hpf_AXIS_legacy: (Legacy) Oregon State University Tanguay Lab 120 Hour Post-fertilization zebrafish Assay for Body Axis Malformation (AID 2283635).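 On AC50: potency for an increased fraction of larvae scored with body axis malformation.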 An outline of the steps: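 Tropical 5D wild-type zebrafish embryos, dechorionated with pronase at 4 hpf, were placed singly in wells at 6 hpf and exposed statically to test chemical (0.64% DMSO final) at 28C until 120 hpf, then scored by brightfield for body axis defects.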

Assay [9] can be described thus: Tanguay_ZF_120hpf_EYE_legacy: (Legacy) Oregon State University Tanguay Lab 120 Hour Post-fertilization zebrafish Assay for Eye Malformation (AID 2283636).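 Further: binary presence or absence of eye malformation scored by brightfield in 120 hpf larvae.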 The gist of the method: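 Binary brightfield scoring of eye defects at 120 hpf after static exposure from 6 hpf of single pronase-dechorionated wild-type embryos (28C, 0.64% DMSO). Non-mortality endpoints omitted where embryos died; fit vs DMSO.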

Assay [10] in a line: Tanguay_ZF_120hpf_SNOU_legacy: (Legacy) Oregon State University Tanguay Lab 120 Hour Post-fertilization zebrafish Assay for Snout Malformation (AID 2283637). The gist of the method: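 Binary snout-malformation call at 120 hpf in wild-type 5D embryos, chorion removed by pronase, under static exposure from 6 hpf at 28C (0.64% DMSO). Embryos dying by 24 or 120 hpf excluded.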
A short description of assay [11]: Tanguay_ZF_120hpf_JAW_legacy: (Legacy) Oregon State University Tanguay Lab 120 Hour Post-fertilization zebrafish Assay for Jaw Malformation (AID 2283638).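 On AC50: active means more embryos with jaw malformation than DMSO controls.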 An outline of the steps: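 Tropical 5D wild-type embryos, dechorionated with pronase at 4 hpf, were placed singly per well at 6 hpf and statically exposed at 28C until 120 hpf (0.64% DMSO final). Jaw malformation scored as present/absent by brightfield microscopy at 120 hpf, analyzed relative to DMSO.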

Assay [12] in a line: Tanguay_ZF_120hpf_OTIC_legacy: (Legacy) Oregon State University Tanguay Lab 120 Hour Post-fertilization zebrafish Assay for Otic Vesicle Malformation (AID 2283639). An outline of the steps: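 Brightfield scoring at 120 hpf, binary present/absent; DMSO negative control, 5uM trimethyltin chloride positive control. Static exposure at 28C, final DMSO 0.64% (vol/vol). Dead embryos not scored for malformation.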

Assay [13] is described as follows: Tanguay_ZF_120hpf_PE_legacy: (Legacy) Oregon State University Tanguay Lab 120 Hour Post-fertilization zebrafish Assay for Pericardial Edema (AID 2283640).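 On AC50: potency for increased incidence of pericardial edema versus DMSO baseline.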 The gist of the method: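 Tropical 5D wild-type zebrafish embryos were exposed statically to 120 hpf at 28C, sealed and foil-covered, in 0.64% DMSO final. Pericardial edema was scored present/absent by brightfield microscopy; dead embryos were not scored.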

Assay [14] can be described thus: Tanguay_ZF_120hpf_BRAI_legacy: (Legacy) Oregon State University Tanguay Lab 120 Hour Post-fertilization zebrafish Assay for Brain Malformation (AID 2283641). An outline of the steps:
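Tropical 5D wild-type zebrafish embryos were exposed statically in sealed, foil-covered plates at 28C until 120 hpf, with 0.64% (vol/vol) final DMSO. Brain malformation was scored present/absent by brightfield microscopy, relative to DMSO baseline.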

Assay [15] can be described thus: Tanguay_ZF_120hpf_PFIN_legacy: (Legacy) Oregon State University Tanguay Lab 120 Hour Post-fertilization zebrafish Assay for Pectoral Fin Malformation (AID 2283648).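 Further: each larva judged yes or no for fin defect by brightfield with dead larvae skipped.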 An outline of the steps:
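Pectoral fin malformation was recorded as a binary endpoint at 120 hpf in wild-type Tropical 5D larvae, which had been dechorionated and exposed statically from 6 hpf at 28C in 0.64% DMSO. Dead embryos were excluded.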

The nature of assay [16]: Tanguay_ZF_120hpf_CFIN_legacy: (Legacy) Oregon State University Tanguay Lab 120 Hour Post-fertilization zebrafish Assay for Caudal Fin Malformation (AID 2283649). The gist of the method:
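Tropical 5D wild-type embryos, dechorionated with pronase at 4 hpf, were placed singly in wells at 6 hpf and statically exposed to compound at 28C until 120 hpf (0.64% DMSO). Caudal fin malformation was scored present/absent by brightfield microscopy.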

Assay [17] in a line: Tanguay_ZF_120hpf_PIG_legacy: (Legacy) Oregon State University Tanguay Lab 120 Hour Post-fertilization zebrafish Assay for Pigmentation Malformation (AID 2283650). The gist of the method: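 Pigment malformation recorded as a binary call at 120 hpf in zebrafish (Tropical 5D) exposed singly from 6 hpf after pronase dechorionation. Static, sealed, 28C exposure, 0.64% DMSO; mortality excludes scoring; positive-direction fit against DMSO.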

A short description of assay [18]: Tanguay_ZF_120hpf_CIRC_legacy: (Legacy) Oregon State University Tanguay Lab 120 Hour Post-fertilization zebrafish Assay for Circulatory Malformation (AID 2283651). The gist of the method: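 Static exposure, 6–120 hpf, 28C, sealed and dark; one dechorionated 5D embryo/well; DMSO 0.64% v/v final. Binary circulation endpoint by brightfield; dead embryos not scored.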

A short description of assay [19]: Tanguay_ZF_120hpf_SOMI_legacy: (Legacy) Oregon State University Tanguay Lab 120 Hour Post-fertilization zebrafish Assay for Somite Malformation (AID 2283647). The gist of the method:
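Tropical 5D wild-type zebrafish embryos, dechorionated with pronase at 4 hpf, were placed singly at 6 hpf and statically exposed until 120 hpf at 28C in 0.64% DMSO. Somite malformation was scored present/absent by brightfield microscopy versus DMSO.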

Assay [20] in a line: TOX21_p53_BLA_p5_viability: Viability Assessment in the Tox21 HCT-116 p53 Agonism Beta-lactamase Assay, Phase 5 (AID 2283600). The gist of the method:
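Luciferase-coupled ATP quantitation of cells treated for 16 h (37C, 5% CO2) with test chemicals delivered in DMSO via a 217-fold dilution; 4000 cells/well; reagent incubated 30 min at room temperature before luminescence reading.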

Take `C[C@]12CC[C@@H]3c4ccc(O)cc4CC[C@H]3[C@@H]1CC[C@H]2O`: the outcome in assay [1], in assay [3], in [6], in assay [7], in [8] and in assay [9] was inactive. Besides, the compound was called inactive in [10], in [11], in assay [12], in assay [13], in assay [14] and in assay [15]. In addition, the result in assay [16], in [17] and in assay [18] was inactive. The half-maximal activity concentration (AC50) is 67.5 µM (active) and 15.8 µM (active) in assay [2]; 73.4 µM (active) and 16.7 µM (active) in [4]; 26.2 µM (active) in assay [5].

Turning to `Clc1cc(Cl)c2c(c1)N=C1CCCCCN1C2`, the call in [1], in [2], in [3], in assay [4], in [5] and in [6] was inactive. Further, the outcome in assay [9], in assay [11], in [12], in assay [14], in assay [19] and in assay [15] was inactive. Besides, the result in assay [16], in assay [17] and in assay [18] was inactive. Moreover, the AC50 in assay [7] is 21.5 µM (active); in assay [8], 7.43 µM (active); in assay [10], 8.56 µM (active); in assay [13], 24.9 µM (active).

For `CC[C@H](NC(=O)c1cc(F)ccc1NS(=O)(=O)c1cccc2cccnc12)c1ccccc1`, the result in assay [1], in [2], in assay [3], in [4], in [6] and in assay [8] was inactive. Also, the compound was called inactive in [10], in assay [11], in assay [12], in assay [13], in assay [14] and in assay [15]. The compound was called inactive in assay [16] and in assay [18]. In assay [5], the concentration at half-maximal activity (AC50) is 67.2 µM (active).

`C[C@]12CC[C@@H]3c4ccc(O)cc4CC[C@H]3[C@@H]1CCC2=O`: the outcome in [6], in assay [8], in assay [9], in [10], in assay [11] and in assay [12] was inactive. Moreover, the outcome in assay [15], in [16] and in [17] was inactive.

As to `CCOC(=O)O[C@H](C)OC(=O)c1ccc2c(c1)cc(C(=O)NC1CCN(C(C)C)CC1)n2Cc1cc(-c2ccc(Cl)s2)on1`, the AC50 is 55.8 µM (active) in [1]; 81.9 µM (active) in assay [2]; 13.5 µM (active) in assay [3]; 80.9 µM (active) in [4]; 72.9 µM (active) in assay [20]; 23.7 µM (active) in [6]. In addition, the AC50 was 54.1 µM (active) in assay [10] and 47.6 µM (active) in assay [11]. Besides, the outcome in assay [8], in assay [9], in assay [12], in assay [14], in assay [19] and in assay [15] was inactive. The call in assay [16], in assay [17] and in assay [18] was inactive.

As for `O=C(O)c1ccccc1C(=O)OCc1ccccc1`, the compound was classed as inactive in assay [1], in assay [2], in assay [4], in assay [20], in assay [5] and in assay [6]. Moreover, the result in assay [7], in assay [8], in assay [10], in assay [12], in assay [14] and in [15] was inactive. Also, the outcome in [16], in assay [17] and in assay [18] was inactive.

Usually AC50 stands for the concentration at which the activity in the assay is half-maximal.

These data come from PubChem BioAssay (EPA / NIEHS).
